# Sfp inh – Sfp phosphopantetheinyl transferase inhibition | AID 1490 | Biochemical Sfp PPTase activity, qHTS | Q9F4F7 | actives 3.5% (n = 310,000) | Potency, µM, inactives show largest response in the series, negative = inhibition, hits mostly inhibitors;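 note: the enzyme is Sfp with the accession as filed and its product quenches rhodamine fluorescence; 0% = enzyme reaction without inhibitor and -100% = no enzyme wells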
#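 Fluorescence-quenching assay: 15 nM Sfp-PPTase preincubated 15 min at room temperature with compound, then 5 uM rhodamine-CoA and 12.5 uM BHQ-2-labelled YbbR peptide added. Fluorescence (ex 525/em 598 nm) read at start and after 30 min; difference gives rate.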
# VDR inh – blocks the human vitamin D receptor; P11473; VDR-SRC2-3 peptide fluorescence polarization, 2 h; Potency, µM, without a hit: max response, negative = inhibition, actives largely listed as inhibitors; actives 0.93% (n = 400,000)
#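 Fluorescence polarization assay of small-molecule disruption of VDR binding to coregulator peptide SRC2-3. Compounds and controls pin-transferred, then read after 2 h incubation at ambient room temperature.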
# KAT2A inh – inhibitors of human GCN5L2 histone acetyltransferase; Q92830; GCN5L2 HAT assay, ThioGlo1 CoA-SH fluorescence; Potency, µM (series often up to 58.9 µM), inactives show at the top dose activity change, negative = inhibition, usual class: inhibitors; actives 0.21% (n = 390,000)
#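 Free CoA generated was detected with ThioGlo1 (50uM) fluorescence at Ex340nm/Em540nm, read immediately and after 20 min at room temperature. Enzyme, 20 nM in HEPES pH 7.5 buffer, saw compounds 15 min before adding 75uM H3(1-25) peptide and 70uM acetyl-CoA.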
# TrxR1 inh – inhibitors of rat thioredoxin reductase 1 | O89049 | recombinant rTrxR1, NADPH fluorescence consumption, selenite substrate | Potency, µM (top dose mostly 114 µM), for inactives: top-dose activity change, negative = inhibition, hits mostly inhibitors | actives 1% (n = 390,000) | AID 588453; note: nearly all actives have a fitted effect of over 65% in size
# Target sequence (O89049 whole entry, looked up): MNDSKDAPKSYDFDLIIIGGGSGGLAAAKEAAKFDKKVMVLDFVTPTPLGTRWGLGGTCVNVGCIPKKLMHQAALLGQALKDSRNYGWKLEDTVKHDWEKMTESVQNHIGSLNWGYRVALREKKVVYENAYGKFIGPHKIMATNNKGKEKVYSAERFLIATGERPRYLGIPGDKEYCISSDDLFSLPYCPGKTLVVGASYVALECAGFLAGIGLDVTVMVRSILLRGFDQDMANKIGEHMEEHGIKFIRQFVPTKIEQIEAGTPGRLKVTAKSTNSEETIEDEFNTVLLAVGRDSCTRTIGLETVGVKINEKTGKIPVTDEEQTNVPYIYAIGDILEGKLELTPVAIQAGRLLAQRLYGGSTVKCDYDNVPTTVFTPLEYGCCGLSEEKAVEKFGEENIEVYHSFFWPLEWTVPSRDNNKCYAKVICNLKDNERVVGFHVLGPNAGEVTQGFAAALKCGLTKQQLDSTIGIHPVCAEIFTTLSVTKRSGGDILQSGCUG
#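 Rat TrxR1 (90 nM in the dispensed reagent) was pre-reduced with 400 uM NADPH for 5 min at room temperature, then incubated with compound for 15 min. After 400 uM selenite was added, NADPH fluorescence (Ex 340/Em 450 nm) was followed for 8 min.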
# GLS inhibitor – inhibitors of human glutaminase (GLS); AID 624170; O94925; actives 0.21% (n = 410,000); GLS enzymatic activity, qHTS titration; Potency, µM (highest dose often 45.5 µM), inactives show at the highest dose activity change, negative = inhibition, usual class: inhibitors
#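 hKGA; 45 mM KH2PO4 pH 8.2 + 0.02% Tween-20; cpd via pin tool; 1 mM Gln soln; GluOx/HRP/Amplex Red; RT 30 min; fluor. t0 & final.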
# TrxR1 substrate – is turned over as a substrate by rat TrxR1; O89049; purified TrxR1 substrate turnover, NADPH consumption readout; Potency, µM (titrated, usually from 114 µM), inactives show at the highest dose activity change, negative = substrate turnover; actives 0.01% (n = 390,000); AID 588456; note: nearly all actives have a fitted effect of over 50% in size
#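 Rat TrxR1, dispensed at 90 nM, was prereduced with 400 uM NADPH (final) for 5 min at ~22 deg C, then incubated with compound 15 min before 400 uM selenite. A first-read NADPH fluorescence drop versus no-compound background flagged substrates.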
# Active calls of the source: *; ? = inconclusive; · = no result given; ! = repeats disagree; [ ] = remark or other dose. A selection: hits, their analogues and other compounds. The true share with any hit is near 3.8%. Calls come from the whole dose curve; as a rule, active = well fitted curve in the direction sought with a large enough effect; inconclusive = small, poorly fitted or top-dose-only effect, or another doubt; inactive = no such curve, though single readings can be large; an effect the other way counts as inactive or inconclusive. Unless noted, % is set by controls: 0 for no effect and ±100 for the full control effect; potency is the fitted concentration of half-maximal effect.
SMILES,Sfp inh,VDR inh,KAT2A inh,TrxR1 inh,GLS inhibitor,TrxR1 substrate
C=CCn1c(SCC(=O)NCc2ccc3c(c2)OCO3)nc2scc(-c3ccccc3)c2c1=O,?,-8%,?,8%,7%,2%
COc1cncc(C#Cc2ccccn2)c1,·,·,·,·,1%,·
O=C(NCc1ccccn1)C1(C(F)(F)F)C/C(=C\Cc2ccccc2)CCCO1 (stereo not drawn),56µM*,-2%,·,-12%,·,13%
CC(=O)NC1C(=O)N(CCN2CCOCC2)c2ccc(C)cc21 (stereo not drawn),79µM*,?,3%,6%[2.29 µM],?,0%[2.29 µM]
CCc1nnc(NS(=O)(=O)c2ccc(NC(=S)NC(=O)/C=C/c3ccc(F)cc3)cc2)s1,11%,?,2%,50µM*,18%,-13%
Cc1ccc2nc(Cl)c(/C=C/C(=O)c3ccco3)cc2c1,-4%,18µM*,-7%,-5%[57.1 µM],26%,11%[57.1 µM]
Cc1ccc2nc(-c3ccc(C)c(NC(=O)COc4ccc(Cl)cc4)c3)oc2c1,·,·,·,4%,·,6%
CCOC(=O)c1cnc2c(Cl)cc(Cl)cc2c1NCCCN1CCOCC1,?,-5%,?,16µM*,-3%,5%
N#CCCN(Cc1cccnc1)C(=O)Nc1ccc(Cl)c(Cl)c1,17%,-5%,0%,3%[57.1 µM],-8%,10%[57.1 µM]
CC(/C=N/NC(=O)Cc1cccn1C)=C\c1ccco1,40µM*,12%,?,?,1%,-1%
S=C(Nc1ccc(Cl)cc1)Nc1ccc2cn[nH]c2c1,?,-8%,2%,-12%,21%,5%
Cc1ccc(S(=O)(=O)Nc2nc(C)c(C(=O)NNS(=O)(=O)c3ccccc3)s2)cc1,6%,2%,-8%,7%,?,-4%
COC(=O)NC1c2ccccc2Oc2ccccc21,7%,-8%,-4%,2%[57.1 µM],-10%,-23%[57.1 µM]
O=C(CCN1CCOCC1)NNC(=S)NC(=O)c1ccccc1,45µM*,-12%,0%,-21%[57.1 µM],-6%,0%[57.1 µM]
Nc1cc2nn(-c3ccccc3)nc2cc1Cl,40µM*,-18%,-4%,-81%[57.1 µM],1%,12%
O=C(NOC(=O)c1ccccc1)c1ccccc1,2%,2%,35µM*,-4%,0%,-2%
COc1cc2c(C(F)(F)F)c(-c3ccsc3)oc(=O)c2cc1OC,·,-11%,-10%,20%,-3%,-1%
COc1cc(CN2c3ccc(Br)cc3C(=O)CS2(=O)=O)cc(OC)c1,·,·,·,?,·,-5%
CC1CCN(C(=O)c2cc(-c3ccccc3O)on2)CC1,6%,-18%,-7%,28%[57.1 µM],22%,5%[57.1 µM]
N#Cc1ccccc1Cn1cc(/C=C/[N+](=O)[O-])c2ccccc21,-28%,32µM*,-8%,?,12%,0%[57.1 µM]
Cc1nc2ccccc2c(=O)n1/N=C/c1ccncc1,9%,7%,-3%,-3%,18%,-9%
COCCn1c(C23CC4CC(CC(C4)C2)C3)n[nH]c1=S,32µM*,-12%,-17%,-7%[57.1 µM],-10%,9%[57.1 µM]
O=C1OC2(c3cc(I)c(O)c(I)c3Oc3c2cc(I)c(O)c3I)c2c(Cl)c(Cl)c(Cl)c(Cl)c21,?,5µM*,3.2µM*,·,·,·
Cc1cc(C)nc(SCNC(=O)c2ccc(F)cc2)n1,50µM*,-4%,-6%,?,1%,-3%
CN1CCC(=C2c3ccccc3C(O)c3ccccc32)CC1 (stereo not drawn),-25%,11%,14%,3%[57.1 µM],-3%,2%[57.1 µM]
SMILES,Sfp inh,VDR inh,KAT2A inh,TrxR1 inh,GLS inhibitor,TrxR1 substrate
O=P(c1ccccc1)(c1ccccc1)C(O)c1ccccn1 (stereo not drawn),79µM*,-17%,-5%,23%,-2%,-1%
S=c1[nH]nc2n1CCCN2,14%,-2%,2%,4%[57.1 µM],11µM*,-3%[57.1 µM]
O=[N+]([O-])c1ccc(/C=N/N/C(=N/c2ccccn2)c2ccccn2)cc1,45µM*,0%,17%,-9%,17%,-11%
COc1ccc(-c2coc3c(C(=O)NCCN4CCOCC4)cccc23)c(C)c1,·,·,·,·,0%,·
CCOCCCNC(=S)NCCCNc1nc2cc3c(cc2cc1C#N)OCO3,-9%,-1%,-1%,43%[57.1 µM],3%,150%
CC(Oc1ccc(Br)cc1)C(=O)Nc1nc(-c2ccccn2)cs1 (stereo not drawn),40µM*,?,-5%,14%[57.1 µM],13%,-11%
Cc1ncoc1C(=O)Nc1ncc([N+](=O)[O-])s1,-93%,89µM*,-18%,-4%[57.1 µM],21%,-9%[57.1 µM]
O=C(COC(=O)c1ccc([N+](=O)[O-])o1)Nc1cccc2ccccc12,-14%,7%,-3%,20µM*,10%,-1%
CCC1CCCCN1CC(O)Cn1c2ccccc2n2c(=O)cc(C)c(C#N)c12 (stereo not drawn),21%,9%,27%,-8%,1%,1%
Brc1cccc[n+]1CCCCCC[n+]1ccccc1Br,·,·,·,?,·,7%
CS(=O)(=O)Nc1ccc(C2=NN(C(=O)c3ccco3)C(c3cccc(F)c3)C2)cc1 (stereo not drawn),-22%,-5%,-9%,7%,4%,0%
O=[N+]([O-])c1ccc(C=NNC(=S)NN=Cc2ccc([N+](=O)[O-])cc2)cc1,·,-15%,·,5%[2.29 µM],-27%,-6%[57.1 µM]
COc1ccc(C(=O)/C=C/c2cn(CC(O)CN3CCc4ccccc43)c3ccccc23)cc1 (stereo not drawn),·,3%,-11%,5%,-8%,-7%
CCNC(=O)c1sc(=S)n(-c2ccc(C)cc2)c1N,56µM*,-24%,-2%,-5%[57.1 µM],12%,0%[57.1 µM]
O=C(Nc1cccs1)Nc1ccccc1Cl,45µM*,10%,0%,-19%,21%,3%
CN1CC=C2C(C#N)=C(N)C(C#N)(C#N)C(c3cccc(Cl)c3Cl)C2C1 (stereo not drawn),-2%,?,-1%,-13%,16%,23%
